# Where “and” joins values, the source holds several entries; their conditions need not be identical. Equal values may be shown once. This is part of a sample that, as a whole, favours compounds with a hit. Of some 83,000 tested, about 20% had one in any assay.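 Single-concentration screen, 48 h exposure, 96-well plates. Endpoint: percent growth. Below 10 = active.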 Calls of active or inactive are those of the source.
# Key:
# Assay in all cases: NCI-60 one-dose screen, 48 h (100 = growth as untreated, 0 = no growth, -100 = all killed)
# Settings in all cases: 10 µM unless noted
# UACC-62 melanoma = system: UACC-62 melanoma
# TK-10 renal = system: TK-10 renal
# CAKI-1 renal = system: CAKI-1 renal
SMILES,growth (UACC-62 melanoma),growth (TK-10 renal),growth (CAKI-1 renal)
C=C1C(=O)OC2/C=C(/C)C3(O)OC(C)(CC(OC(=O)C(C)C)C12)CC3OC(C)=O (stereo not drawn),-93% [100 µM] (active),-95.3% [100 µM] (active),–
CC(=O)OC(=C(C#N)C#N)c1nccnc1C(C)=O,96.4% [20 µM] (inactive) and -99.5% [20 µM] (active),102% [20 µM] (inactive) and -96% [20 µM] (active),–
NC(=O)c1[nH]cnc1/N=N/SCC(N)C(=O)O (stereo not drawn),6.63% [100 µM] (active) and 4.02% [100 µM] (active),9.64% [100 µM] (active) and 8.09% [100 µM] (active),–
O=c1cc(-c2ccc(O)cc2)oc2cc(O[C@@H]3O[C@H](CO)[C@@H](O)[C@H](O)[C@H]3O)cc(O)c12,29.2% [100 µM] (inactive) and -80.1% [100 µM] (active),46.1% [100 µM] (inactive) and 4% [100 µM] (active),–
COc1cc(Nc2ccc3c(c2)CCC3)nc(OC)n1,42.1% [100 µM] (inactive) and 2.26% [100 µM] (active),53.3% [100 µM] (inactive) and -39.4% [100 µM] (active),–
O=C1NC(=S)NC1C(Cc1ccccc1)c1ccco1 (stereo not drawn),36.5% [100 µM] (inactive) and 57.6% [100 µM] (inactive),80.1% [100 µM] (inactive) and 73% [100 µM] (inactive),–
COc1cc([N+](=O)[O-])c(OC)c2c(Nc3ccc(S(=O)(=O)O)c4cc(S(=O)(=O)O)cc(S(=O)(=O)O)c34)cc(C)nc12,-91% [100 µM] (active) and -100% [100 µM] (active),-99.9% [100 µM] (active) and -100% [100 µM] (active),–
Cc1ccc(NC(=S)C#N)c(C)c1,41.9% [100 µM] (inactive) and 1.46% [100 µM] (active),93.1% [100 µM] (inactive) and 43.3% [100 µM] (inactive),–
Oc1ccccc1-c1n[nH]c(-c2ccccc2O)n1,45.8% [100 µM] (inactive) and 4.35% [100 µM] (active),46.3% [100 µM] (inactive) and 4.42% [100 µM] (active),–
CCCCOC(=O)C1CN2C(=NC1(C(F)(F)F)C(F)(F)F)Sc1ccccc12 (stereo not drawn),4.45% [100 µM] (active) and 54.9% [100 µM] (inactive),33.3% [100 µM] (inactive) and 71.4% [100 µM] (inactive),–
N#Cc1c(SCc2ccccc2)nc(-c2ccccc2)[nH]c1=S,-44.7% [100 µM] (active) and 1.92% [100 µM] (active),9.89% [100 µM] (active) and 3.82% [100 µM] (active),–
CC(C)=CCC/C(C)=C/CC/C(C)=C/CSc1ccc(Cl)cc1C(=O)O,-72.3% [100 µM] (active) and 10.4% [100 µM] (inactive),-67.3% [100 µM] (active) and 28.4% [100 µM] (inactive),–
Cc1cc2c3c(nc4ccccc42)C(=O)c2cccnc2-c3n1,-89.9% [100 µM] (active) and -100% [100 µM] (active),-10.8% [100 µM] (active) and -100% [100 µM] (active),–
CC(=O)OCC1OC([S-])C(OC(C)=O)C(OC(C)=O)C1OC(C)=O.[Au+].c1ccc(CN2[CH-]N(Cc3ccccc3)C(c3ccccc3)=C2c2ccccc2)cc1,–,–,1.53% [4.75 µM] (active)
CCOC(=O)C1(C#N)C(=O)c2cc[n+](CC[n+]3ccc4c(c3)C(=O)C(C#N)(C(=O)OCC)C4=O)cc2C1=O (stereo not drawn),66.6% [100 µM] (inactive) and 29.5% [100 µM] (inactive),141% [100 µM] (inactive) and 101% [100 µM] (inactive),–
O=C(CCc1ccccc1)On1c(-c2ccccc2)nc2ccccc2c1=S,-68.8% [100 µM] (active) and -83.7% [100 µM] (active),9.44% [100 µM] (active) and -36.2% [100 µM] (active),–
CCCCCCCCCCCCCC1=C(O)C(=O)C(CC2=C(O)C(=O)C(CCCCCCCCCCCCC)=C(O)C2=O)=C(O)C1=O,9.52% [100 µM] (active) and -61.7% [100 µM] (active),33% [100 µM] (inactive) and -1.5% [100 µM] (active),–
CC(=O)OCC1O[C@@H]([S-])C(OC(C)=O)[C@H](OC(C)=O)[C@@H]1OC(C)=O.[Au+].c1ccc(CN2[CH-]N(Cc3ccccc3)C(c3ccccc3)=C2c2ccccc2)cc1,–,–,49.9% (inactive)

SMILES,growth (UACC-62 melanoma),growth (TK-10 renal),growth (CAKI-1 renal)
COC(=O)c1ccc(CCc2cc(O)c(Br)cc2O)cc1,-96.8% [100 µM] (active) and -100% [100 µM] (active),-97.6% [100 µM] (active) and -100% [100 µM] (active),–
O=C1c2c(O)ccc(O)c2C(=O)c2c(NCCNC(=O)C(O)C(O)C(O)C(O)CO)ccc(NCCNC(=O)C(O)C(O)C(O)C(O)CO)c21 (stereo not drawn),-100% [100 µM] (active),-82.4% [100 µM] (active) and -95.9% [100 µM] (active),–
O=C1N(c2ccccc2)N=C2c3ccncc3C3=NN(c4ccccc4)C(=O)C123 (stereo not drawn),59.9% [100 µM] (inactive) and 10.7% [100 µM] (inactive),70.4% [100 µM] (inactive) and -59.4% [100 µM] (active),–
Nc1cc2c3c(cccc3c1)C(=O)N(c1ccc(OCCN3CCCC3)cc1)C2=O,-37.5% [100 µM] (active) and -91.1% [100 µM] (active),33.8% [100 µM] (inactive) and -100% [100 µM] (active),–
O=c1c2ncn(C3CCCCO3)c2n(-c2ccccc2)c(=S)n1-c1ccccc1 (stereo not drawn),18.7% [100 µM] (inactive) and 4.84% [100 µM] (active),20.1% [100 µM] (inactive) and 23.9% [100 µM] (inactive),–
CC(C)=CCC/C(C)=C/CC/C(C)=C/CC/C(C)=C/C=C/C=C(\C)CC/C=C(\C)CC/C=C(\C)CCC=C(C)C,75.8% [100 µM] (inactive) and 45% [100 µM] (inactive),106% [100 µM] (inactive) and -87% [100 µM] (active),–
CC(=O)NC(CS/N=N/c1nc[nH]c1C(N)=O)C(=O)O (stereo not drawn),-5.07% [100 µM] (active) and 0.469% [100 µM] (active),7.53% [100 µM] (active) and 4.2% [100 µM] (active),–
N#C/C(=C\c1ccccc1)C(=O)Nc1nnc(-c2ccccc2)o1,36.9% [100 µM] (inactive) and -78.4% [100 µM] (active),88.2% [100 µM] (inactive) and 4.58% [100 µM] (active),–
O=c1[nH]c(=O)n(C2CC(O)C(CO)O2)cc1Br (stereo not drawn),72.2% [100 µM] (inactive) and 19.1% [100 µM] (inactive),67.2% [100 µM] (inactive) and 21% [100 µM] (inactive),–
C=C1C(=O)OC2/C=C(\CO)C(OC(C)=O)CC(O)/C(C)=C/C(OC(=O)C(C)CC)C12 (stereo not drawn),-85.5% [100 µM] (active) and -98.8% [100 µM] (active),-36.1% [100 µM] (active) and -92% [100 µM] (active),–
C/C(Cl)=N/OC(=O)Nc1ccc(S(N)(=O)=O)c(C)c1,-93.6% [100 µM] (active) and -100% [100 µM] (active),-100% [100 µM] (active),–
CC#CC#C/C=C1\C=CC2(OC=CC2OC(C)=O)O1 (stereo not drawn),-87% [100 µM] (active) and -100% [100 µM] (active),-20.2% [100 µM] (active) and -81% [100 µM] (active),–
COc1ccc(C2=C(N)c3ccccc3C2=O)cc1,44.1% [100 µM] (inactive) and 22.1% [100 µM] (inactive),79.7% [100 µM] (inactive) and -100% [100 µM] (active),–
CC1(C)CCCC(C)(C2CCC3(C)C2C(O)CC2C4(C)CCC(O)C(C)(C)C4C(O)CC23C)O1 (stereo not drawn),-76.6% [100 µM] (active) and -83.9% [100 µM] (active),4.11% [100 µM] (active) and -96.5% [100 µM] (active),–
Cc1sccc1C(=S)Nc1ccc(Cl)c(/C=N/OC(C)(C)C)c1,-86.5% [100 µM] (active) and -92.3% [100 µM] (active),-91.4% [100 µM] (active) and -90.7% [100 µM] (active),–
C=C1CC(O)C2C(=C)C(=O)OC2C2C(C)C(=O)CC12 (stereo not drawn),-89.7% [100 µM] (active) and -97.7% [100 µM] (active),-95.6% [100 µM] (active) and -97% [100 µM] (active),–
CN(C)CCNc1ccc(NCC[N+](C)(C)Cc2ccc([N+](=O)[O-])cc2)c2c1C(=O)c1c(O)ccc(O)c1C2=O,24.1% [100 µM] (inactive) and 0.198% [100 µM] (active),91.1% [100 µM] (inactive) and -23.2% [100 µM] (active),–

# Source: PubChem BioAssay (NCI)
